POLK inh – blocks human DNA polymerase kappa activity. purified Pol kappa, fluorescent DNA synthesis assay, 10 min. Potency, µM (doses to about 107 µM), inactives show at the highest dose activity, negative = inhibition, hits mostly inhibitors. AID 588579. hit rate 0.53% among 400,000. Q9UBT6; also: potency is read from the fitted curve at half-maximal effect; % is scaled to controls: 0 for no effect and ±100 for the full control effect
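Kinetic fluorescence readout at 0 and 10 min followed reaction start with substrate at 50 nM final. Beforehand, enzyme (10 nM Pol kappa) stood 15 min with compound at room temperature; buffer-only wells were negative controls.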
Pol eta inh – inhibitors of human DNA polymerase eta | Q9Y253 | hit rate 1.2% among 390,000 | AID 588591 | recombinant Pol eta, fluorescent DNA replication assay | Potency, µM (titrated, usually from 114 µM), for the others: at the highest dose activity change, negative = inhibition, hits mostly inhibitors; also: potency is read from the fitted curve at half-maximal effect; % is scaled to controls: 0 for no effect and ±100 for the full control effect
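Fluorescent replication assay: 50 nM final substrate added after a 15 min room-temperature compound preincubation with 10 nM enzyme. Signal taken at 0 min and again at 10 min.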
PI5P4Ka inh – PI5P4K alpha (human) kinase inhibition | P48426 | PI5P4Kalpha enzyme, ADP-Glo luminescence, 60 min; stronger effect = lower value | max response, % | hit rate 1.2% among 330,000; active = max response of -50% or lower; inconclusive = between -30% and -50%; inactive = -30% or higher; also: value at the top dose of about 77 µM; % is scaled to controls: 0 for no effect and ±100 for the full control effect
Target sequence (P48426 whole entry, looked up): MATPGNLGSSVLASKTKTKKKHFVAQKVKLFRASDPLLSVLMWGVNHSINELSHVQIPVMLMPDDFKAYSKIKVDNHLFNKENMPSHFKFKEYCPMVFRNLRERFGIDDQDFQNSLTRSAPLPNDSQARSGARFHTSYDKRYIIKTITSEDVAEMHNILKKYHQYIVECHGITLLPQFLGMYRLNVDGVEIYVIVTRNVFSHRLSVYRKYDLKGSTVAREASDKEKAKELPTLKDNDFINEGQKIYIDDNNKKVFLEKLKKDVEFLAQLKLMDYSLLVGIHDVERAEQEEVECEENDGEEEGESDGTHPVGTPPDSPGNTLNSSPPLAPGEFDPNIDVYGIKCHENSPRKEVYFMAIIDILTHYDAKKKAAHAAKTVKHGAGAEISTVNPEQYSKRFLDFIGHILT
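Reactions run in 0.038 M HEPES pH 7.4, 0.28 mM EGTA, 0.1% CHAPS and 5% DMSO, with PI5P4Kalpha, substrate, compound and 5 microM ATP final, one hour at room temperature. Readout is ADP-Glo luminescence.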
FEN1 inhibitor – inhibitors of human flap endonuclease 1. AID 588795. P39748. Recombinant FEN1 flap cleavage, fluorescence, 15 min. hit rate 0.35% among 390,000. Potency, µM (top dose mostly 114 µM), for inactives: at the top dose activity change, negative = inhibition, hits mostly inhibitors; also: potency is read from the fitted curve at half-maximal effect; % is scaled to controls: 0 for no effect and ±100 for the full control effect; nearly all actives have a fitted effect of over 65% in size
Target sequence (P39748 whole entry, looked up): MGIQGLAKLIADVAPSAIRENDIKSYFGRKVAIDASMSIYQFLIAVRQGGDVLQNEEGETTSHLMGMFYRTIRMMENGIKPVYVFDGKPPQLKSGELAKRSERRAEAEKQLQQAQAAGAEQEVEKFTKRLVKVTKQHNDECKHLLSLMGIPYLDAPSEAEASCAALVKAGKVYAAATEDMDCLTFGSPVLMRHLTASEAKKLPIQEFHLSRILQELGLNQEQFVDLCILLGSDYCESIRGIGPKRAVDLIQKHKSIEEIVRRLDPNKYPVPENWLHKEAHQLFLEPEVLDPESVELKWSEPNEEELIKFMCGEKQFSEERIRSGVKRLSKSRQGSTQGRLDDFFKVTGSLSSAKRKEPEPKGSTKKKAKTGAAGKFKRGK
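FEN1 at 10 nM preincubated with compounds 15 min at room temperature, then flap DNA substrate added at 50 nM final. Signal read at 0 and 15 min; concentration-response fitted with four-parameter Hill equation.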
Pol beta inh – inhibitors of human DNA polymerase beta | P06746 | Pol beta primer extension/strand displacement, fluorescence kinetic | Potency, µM (highest dose often 114 µM), for inactives: at the highest dose activity change, negative = inhibition, most hits filed as inhibitors | hit rate 1.3% among 340,000 | AID 485314; also: potency is read from the fitted curve at half-maximal effect; % is scaled to controls: 0 for no effect and ±100 for the full control effect
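Kinetic readout of DNA synthesis with strand displacement by Pol beta. Compound and 10 nM enzyme sit 15 min at room temperature; 50 nM substrate starts the reaction, read immediately and at 10 min.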
Pol iota inh – inhibitors of human DNA polymerase iota; Q9UNA4; Pol iota fluorescent replication assay, 10 min; Potency, µM (top dose mostly 115 µM), for the others: top-dose activity, negative = inhibition, hits mostly inhibitors; hit rate 1% among 390,000; AID 588590; also: potency is read from the fitted curve at half-maximal effect
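Fluorescent replication assay read twice, at 0 min and 10 min after adding 50 nM (final) substrate. Enzyme (10 nM) and compounds were first incubated 15 min at room temperature; enzyme-free buffer wells were negative controls.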
Numbers without * were called inactive; ? = inconclusive; nt = not tested or not shown; [ ] = dose if it differs, or a comment. Only some compounds are listed: those with a hit (about 2.8% of all), similar ones and a draw of the others. Unless noted, calls follow the shape of the dose curve; as a rule, active = well fitted curve in the direction sought with a large enough effect; inconclusive = small, poorly fitted or top-dose-only effect, or another doubt; inactive = no such curve, though single readings can be large; an effect the other way counts as inactive or inconclusive.

SMILES	POLK inh	Pol eta inh	PI5P4Ka inh	FEN1 inhibitor	Pol beta inh	Pol iota inh
Cc1ccc(SCc2cn3cc(Cl)ccc3n2)cc1	2.5%	-12.7%	8.9	-10.8%	-0.1%	4.3%
N#C/C(=C\c1cccc(O)c1)C(=O)Nc1ccc2c(c1)OCCO2	0.0%	-5.1%	-11.4	-2.8%	-5.8%	79.4µM*
O=C(N/N=C/c1ccc([N+](=O)[O-])o1)c1cc(-c2ccc(-c3ccccc3)cc2)nc2ccccc12	-31.1%	-30.7%	?	-2.9%	20µM*	?
COc1ccccc1NC(=O)Cn1cc(S(=O)(=O)Cc2ccccc2)c2ccccc21	-22.9%	79.4µM*	nt	9.3%	?	-15.5%
COc1cc(C(=O)Nc2nnc(-c3sccc3C)s2)cc(OC)c1OC	-7.0%	12.6µM*	-5.7	12.7%	-0.2%	-8.7%
O=C(/C=C/c1ccco1)Nc1nc(-c2ccccn2)cs1	31.6µM*	?	-93.5*	17.8µM*	25.1µM*	?
COc1cc(Cl)c(NC2=CC(=O)C(=O)c3ccccc32)c(OC)c1	-0.8%	56.2µM*	-7.2	-28.6%	nt	?
COc1ccc(Nc2nc3ccc(Cl)cc3n3nnnc23)cc1OC	0.0%	-4.2%	nt	1.6%	3.3%	12.8%
COCCNC(=O)c1nn(-c2ccc(C)cc2)c(=O)n(C)c1=O	-6.2%[60.1 µM]	-3.5%	nt	-9.1%	9.3%	-6.4%
Cc1ccc(C)c(S(=O)(=O)NCC(c2ccco2)S(=O)(=O)c2ccc(F)cc2)c1 (stereo unspecified)	-4.2%[60.1 µM]	-29.3%	nt	1.9%	-0.9%	22.1%
O=c1c(OC2OC(CO)C(O)C(O)C2OC2OC(CO)C(O)C(O)C2OC2OC(CO)C(O)C(O)C2O)c(-c2ccc(O)c(O)c2)oc2cc(O)cc(O)c12 (stereo unspecified)	56.2µM*	?	-1.6	-25.3%	?	50.1µM*
CC1(C)Cc2c(C#N)c(N3CCN(C(=O)c4ccccc4Cl)CC3)nc(-c3ccco3)c2CS1	79.4µM*	10µM*	-85.2*	-3.5%	20µM*	?
O=C(NC1CC1)C1=C[C@H](c2c[nH]c3ccccc23)C[C@H](OCCCCO)O1	-9.2%	4.7%	-19.1	-5.1%	0.7%	62.1%
CCOC(=O)c1c(C)oc(=O)c(CC)c1O	nt	-9.5%	4.5	nt	nt	nt
CCOC(=O)CSc1nc(N)c(C#N)c(-c2ccc(OCC)cc2)c1C#N	-3.8%	-2.7%	nt	-8.1%	17.3%	14.3%
CCOc1ccc(C(=O)Nc2ccc(C(=O)OCc3cc(=O)n4c(C)csc4n3)cc2)cc1	-6.2%[60.1 µM]	-16.9%	nt	7.6%	17.8µM*	?
O=Cc1ccc(-c2ccccc2OC(F)(F)F)o1	-13.4%	-16.2%	-6.7	-2.9%	13.6%	0.4%
Cc1ccccc1NC(=O)/C(C#N)=C/c1ccc[nH]1	-3.0%	-4.6%	0.2	-3.9%	22.4%	28.2%
CCc1ccc(-n2c(SCC(=O)N3CCC(C(=O)O)CC3)nnc2-c2ccncc2)cc1	-9.5%	4.8%	-16.8	6.7%	2.0%	61.7%
C[C@H]1O[C@H](C2CCCC2)CC2=C1C(=O)OC(C)(C)O2	nt	nt	3.7	nt	nt	nt
O=c1cc(COc2ccccc2Cl)nc2scc(-c3ccccc3)n12	?	?	nt	-17.8%	-21.4%	?
COc1ccc(C)cc1NC(=O)COCc1cc(-c2ccc(F)cc2)on1	-3.5%	-16.0%	nt	-6.9%	-2.1%	3.9%
O=C(NCc1ccco1)c1nn2c(C(F)(F)F)cc(-c3cccs3)nc2c1Br	-9.6%	-15.3%	-10.9	0.7%	89.1µM*	5.1%
CC(C)C(=O)COc1c2occc2cc2ccc(=O)oc12	-14.8%	?	0.8	-8.3%	nt	-0.6%
CC1(C)Cc2c(C#N)c(NCCc3ccccc3)nc(-c3ccco3)c2CO1	-1.8%	89.1µM*	-19.0	4.9%	16.0%	79.4µM*
SMILES	POLK inh	Pol eta inh	PI5P4Ka inh	FEN1 inhibitor	Pol beta inh	Pol iota inh
COc1ccc(N=C2NC(=O)/C(=C/c3ccco3)S2)cc1	-20.2%	-13.4%	-27.3	-5.5%	?	?
CC(NC(=O)/C(C#N)=C/c1ccc(OCC(=O)O)cc1)c1ccccc1 (stereo unspecified)	-17.1%	17.8µM*	-1.7	24.4%	-13.2%	?
CC[C@H](C)[C@H](NC(=O)[C@H](CCCNC(=N)N)NC(=O)[C@@H](NC(=O)[C@H](CCCNC(=N)N)NC(=O)[C@H](CCCCN)NC(=O)[C@H](CCCNC(=N)N)NC(=O)[C@@H](NC(=O)[C@H](CC(N)=O)NC(=O)[C@@H](N)CS)[C@@H](C)O)[C@@H](C)CC)C(=O)N[C@@H](CCC(N)=O)C(=O)N[C@@H](CCCNC(=N)N)C(=O)NCC(=O)N1CCC[C@H]1C(=O)NCC(=O)N[C@@H](CCCNC(=N)N)C(=O)N[C@@H](C)C(=O)N[C@@H](Cc1ccccc1)C(=O)N[C@H](C(=O)N[C@H](C(=O)N[C@H](C(=O)NCC(=O)N[C@@H](CCCCN)C(=O)O)[C@@H](C)CC)[C@@H](C)O)C(C)C	-10.6%[12 µM]	nt	nt	nt	nt	nt
O=C(COC(=O)c1ccccc1Br)NCCC1=CCCCC1	-7.9%	-14.1%	-12.2	-4.1%	-2.2%	-14.3%
O=[N+]([O-])c1ccc(Cn2cc(-c3cccc(C(F)(F)F)c3)nn2)cc1	?	-8.7%	14.3	-5.0%	-4.2%	89.1µM*
COc1ccc2c3c(cccc13)N(C)N=C2C	-27.4%	?	-5.8	-11.4%	1.4%	3.16µM*
CCOC(=O)C1CCCN(c2cc(NCCCO)c([N+](=O)[O-])c3nonc23)C1 (stereo unspecified)	nt	nt	nt	nt	0.6%	nt
N/C(Cc1ccc([N+](=O)[O-])cc1)=N\OC(=O)COc1ccccc1Cl	-4.8%	-12.1%	-59.4*	-2.9%	?	-9.4%
CC(OC(=O)c1ccc(-n2cnnn2)cc1)C(=O)Nc1ccccc1F (stereo unspecified)	-7.0%	0.8%	-2.9	2.8%	nt	11.1%
CC(C)(C)n1nc2c(c1NC(=O)C1CC(=O)N(c3ccc(Cl)cc3)C1)CS(=O)(=O)C2 (stereo unspecified)	-2.1%	-11.9%	-3.6	4.1%	26.5%	6.4%
CC(C)(Oc1ccc(-c2ccco2)cc1)C(=O)O	nt	nt	nt	nt	39.8µM*	nt
C=CCn1c2ccccc2c(=O)c2cc(C#Cc3ccsc3)ccc21	nt	nt	nt	nt	5.01µM*	nt
CC(=O)Nc1cc(OC(C)=O)c2nonc2c1OC(C)=O	-10.4%	50.1µM*	nt	-1.5%	0.3%	0.794µM*
Cc1c(Cc2ccccc2)c(=O)oc2c(C)c(OCC(=O)N[C@@H](Cc3ccccc3)C(=O)O)ccc12	-17.8%	50.1µM*	-11.6	-5.9%	50.1µM*	-9.9%
CCn1nc(C)c(CNC(=O)Nc2ccccc2C(=O)OC)c1C	-12.6%	-2.7%	-1.3	6.2%	-0.2%	46.6%
Cc1ccc(/C=N/NC(=O)NC2CCCCC2)o1	-4.5%	5.9%	-1.1	-14.1%	-1.2%	2.6%
COc1cc2c(NC3CCN(C)CC3)nc(N3CCCN(C)CC3)nc2cc1OCCCC(C)C	-12.9%	nt	nt	?	nt	-6.8%
S=C(Nc1ccc2nsnc2c1)N1CCCCC1	-10.4%	-9.2%	-7.1	-10.8%	2.0%	3.55µM*
CCCCN(CCCC)CCNC(=O)Cn1nc(CC)n2c(cc3sc(C)cc32)c1=O	-6.3%	-10.4%	nt	-18.3%	45.1%	25.1µM*
